Screening data deposited in PubChem by National Center for Advancing Translational Sciences (NCATS).
A selection: hits, their analogues and other compounds. The true share with any hit is near 4.8%.
DRD3 agonist: agonists of human D3 dopamine receptor; P35462; D3R DiscoveRx beta-arrestin cells, luminescence, 90 min; max activation, %; hit rate 0.58% among 410,000; in the data active = max activation above about 30%
Target sequence (P35462 whole entry, looked up): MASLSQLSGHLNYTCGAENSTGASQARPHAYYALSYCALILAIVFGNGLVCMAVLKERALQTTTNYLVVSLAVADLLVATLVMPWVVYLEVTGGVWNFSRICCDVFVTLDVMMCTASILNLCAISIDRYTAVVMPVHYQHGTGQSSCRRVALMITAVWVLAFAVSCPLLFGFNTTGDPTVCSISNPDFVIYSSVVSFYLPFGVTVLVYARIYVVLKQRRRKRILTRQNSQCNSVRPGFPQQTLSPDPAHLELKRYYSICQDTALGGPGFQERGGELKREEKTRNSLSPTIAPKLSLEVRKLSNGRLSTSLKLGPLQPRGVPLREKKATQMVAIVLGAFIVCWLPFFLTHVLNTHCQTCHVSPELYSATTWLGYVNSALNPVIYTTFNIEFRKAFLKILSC
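Agonist-mode cell screen: cells plated at 1500/well and incubated overnight at 37 °C, then exposed to library compounds for 90 min at 37 °C. Detection reagent was added for 30–60 min at room temperature, and luminescence was read.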
HepG2 tox: HepG2 cytotoxicity, counter-screen for TGF-b inhibitors | HepG2 CAGA-GFP viability, ATP luminescence, 18 h | Potency, µM (highest dose often 46.1 µM), actives largely listed as cytotoxic | hit rate 0.76% among 410,000
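CellTiter-Glo luminescence gave cytotoxicity after 18 hours at 37 degrees C. The cells were HepG2 CAGA-GFP in 1% FBS DMEM, stimulated with 500 pg/mL TGF-beta after compound addition. %Activity was normalised to no-cell wells (complete cell-killing) and DMSO (no toxicity), and curves were fitted and classified.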
S2 tox: cell viability loss in ATXN counter-screen; hit rate 0.49% among 400,000; Potency, µM (doses to about 56.7 µM), actives largely listed as cytotoxic; S2 cells (HEK-293 line with an ATXN2-luciferase reporter) viability, CellTiter-Fluor protease fluorescence, 24 h; also: nearly all actives have a fitted effect of over 40% in size
D3 antag: antagonists of human D3 dopamine receptor; P35462; D3R cells, DiscoveRx beta-arrestin luminescence, antagonist mode; stronger effect = lower value; max response, negative = inhibition, %; hit rate 2.5% among 360,000; in the data active = max response below about -50%; inconclusive = no clear call, values can overlap the other calls
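Cells plated overnight at 1500 cells/well, then exposed to library compounds with dopamine controls for 90 minutes at 37 degrees C. DiscoveRx reagent added for 30–60 minutes at room temperature; luminescence read, quantitative HTS format.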
ATXN2 expr inh: ATXN2 expression inhibition; Potency, µM (top dose mostly 57 µM), actives largely listed as inhibitors; hit rate 0.72% among 360,000; HEK-293 ATXN2-luciferase reporter, luminescence, 24 h; also: nearly all actives have a fitted effect of over 55% in size
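qHTS (up to 57 uM final) was run with 24 h compound exposure of reporter cells at 37 °C. Each well was multiplexed: SteadyGlo luminescence measured ATXN2-luciferase expression after a fluorogenic Gly-Phe-AFC viability readout (25 uM final).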
TGFb inhibitor: blocks TGF-b signaling. hit rate 1.2% among 410,000. Potency, µM (doses to about 46.1 µM), usual class: inhibitors. HepG2 CAGA-GFP TGF-b/SMAD3 reporter, GFP fluorescence, 18 h; TGF-beta stimulated, 500 pg/mL final. AID 588855; also: nearly all actives have a fitted effect of over 65% in size
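TGF-beta reporter screen: HEPG2 CAGA-GFP, 1% FBS, 500 pg/mL TGF-beta final, 18 h; per-cell GFP summed per well; curves fitted and categorized by class.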
Each line names hits and unclear results; the compound was inactive in the other large screens. Unless noted, calls follow the shape of the dose curve; as a rule, active = well fitted curve in the direction sought with a large enough effect; inconclusive = small, poorly fitted or top-dose-only effect, or another doubt; inactive = no such curve, though single readings can be large; an effect the other way counts as inactive or inconclusive.

CCCCN1Cc2ccccc2Oc2cc(Br)ccc2S1(=O)=O	TGFb inhibitor inconclusive
COc1ccccc1-c1nc2c(c(SCc3cc(C)ccc3C)n1)Cc1c(CO)cnc(C)c1O2	none (no result: D3 antag)
COc1ccc([C@@H]2COc3c(ccc4c3C=CC(C)(C)O4)C2)c(OC)c1	DRD3 agonist 33
CC(=O)N1CCc2c(sc3c2c(=O)n(CCc2ccccc2)c(=O)n3Cc2cccc(C)c2)C1	none (no result: D3 antag)
CCOc1cnn(-c2cc(Oc3ccc(C)cc3)ncn2)c(=O)c1Cl	none
COC1=C(C(=O)O)N2C(=O)[C@@H](NC(=O)[C@H](N)C3=CCC=CC3)[C@H]2SC1	none (no result: HepG2 tox, D3 antag, ATXN2 expr inh, TGFb inhibitor)
NCCOc1ccccc1Cc1ccccc1	D3 antag -64
Cc1ccccc1Oc1nc2c(C)cccn2c(=O)c1/C=C(\C#N)C(=O)NC1CCS(=O)(=O)C1 (configuration not stated)	HepG2 tox 6.3µM, S2 tox inconclusive, TGFb inhibitor inconclusive
COc1cc(C(=O)O/N=C2\C=CC(=O)C(C)=C2)cc(OC)c1OC	S2 tox inconclusive, D3 antag -57, TGFb inhibitor inconclusive
Cc1ccc(-c2nn3c(C)nnc3c3ccccc23)cc1S(=O)(=O)NC(C)c1ccccc1 (configuration not stated)	D3 antag -54, TGFb inhibitor inconclusive
Clc1ccc2nc(-c3cccs3)c(Nc3ccc4c(c3)OCCO4)n2c1	S2 tox inconclusive (no result: D3 antag)
Cc1noc(C)c1C(=O)N1CCC1(C)C(=O)NS(=O)(=O)c1cccc(Cl)c1 (configuration not stated)	DRD3 agonist 30
O=C(NC1CCCCC1)c1ccc([N+](=O)[O-])o1	TGFb inhibitor inconclusive
O=C(NC1=C(Nc2ccc(F)cc2)C(=O)c2ccccc2C1=O)c1ccc(Cl)cc1	HepG2 tox 11µM, TGFb inhibitor 11µM
COc1ccc(C(O)(CC(C)C)C(CN2CCOCC2)c2ccccc2)cc1 (configuration not stated)	DRD3 agonist 88, TGFb inhibitor inconclusive
O=C(Nc1ccc(Br)cc1F)c1ccc2nc(CCc3ccccc3)oc2c1	none (no result: D3 antag)
CCN(CC)CCn1c(NCc2ccc(C)o2)nc2ccccc21	none
Cc1nn(CC(=O)NCc2ccc(N(C)C)cc2)c(=O)c2nn(-c3ccccc3)c(C)c12	none (no result: D3 antag)
COC(=O)c1ccc(C2C=C(c3ccc(Cl)cc3)Nc3nc4ccccc4n32)cc1 (configuration not stated)	S2 tox inconclusive, ATXN2 expr inh inconclusive, TGFb inhibitor inconclusive (no result: D3 antag)
CC(C)C[C@@H](CN1CCC[C@@H]1CN1C(=O)C(=O)NC[C@@H]1Cc1ccccc1)N1C[C@H](Cc2ccccc2)N(CC2CCCCCC2)C(=O)C1=O	S2 tox inconclusive, TGFb inhibitor inconclusive
COc1ccc(CO[C@@H]2O[C@H](CO)[C@@H](O)[C@H](O)[C@H]2NC(C)=O)cc1OC	D3 antag -51.6 (no result: ATXN2 expr inh)
CCOc1ccc(N=Cc2c(C)[nH]n(-c3nc4ccccc4[nH]3)c2=O)cc1	HepG2 tox 2.5µM
Cc1ccc(NC(=O)CSc2nc3ccccc3c(=O)n2CCCN2CCCCC2)cc1Cl	HepG2 tox 14µM, S2 tox inconclusive, ATXN2 expr inh inconclusive, TGFb inhibitor inconclusive
O=C(Nc1ccc(Cl)cn1)c1ccc([N+](=O)[O-])o1	HepG2 tox 18µM, ATXN2 expr inh inconclusive, TGFb inhibitor 11µM
CC1(C)CCC2=C(O1)c1ccccc1C(=O)C2=O	HepG2 tox 4µM, ATXN2 expr inh 27µM, TGFb inhibitor 3.2µM (no result: DRD3 agonist, S2 tox, D3 antag)
COc1ccccc1C(=O)COC(=O)COc1cccc2c1OC(C)(C)C2	D3 antag -66
CCOc1ccc(N2CC(NC(=O)C3CCCCC3)CC2=O)cc1 (configuration not stated)	none (no result: S2 tox, D3 antag, ATXN2 expr inh)
C[C@H](CO)N1C[C@H](C)[C@@H](CN(C)CC2CCCCC2)Oc2c(NC(=O)C3CC3)cccc2C1=O	S2 tox inconclusive, ATXN2 expr inh inconclusive, TGFb inhibitor inconclusive
O=C(c1cnc2sccn2c1=O)N1CCc2ccccc2C1	D3 antag -96
CCNC(=O)C1(C)CCCN(Cc2csc3ccccc23)C1 (configuration not stated)	none
CC(C)c1ccc(N2C(=O)CC(Sc3ncn[nH]3)C2=O)cc1 (configuration not stated)	D3 antag inconclusive, TGFb inhibitor inconclusive
Cc1ccc2cc(CN(CCN3CCCC3)C(=O)Nc3ccccc3)c(=O)[nH]c2c1C	D3 antag -67
CN1CC[C@H](c2c(O)cc(O)c3c(=O)cc(-c4ccccc4Cl)oc23)[C@@H](O)C1	TGFb inhibitor 0.22µM (no result: DRD3 agonist, S2 tox, D3 antag, ATXN2 expr inh)
CC(C)Oc1cc(NC(=O)CSCC(=O)Nc2cccc(C(F)(F)F)c2)c(Cl)cc1Cl	S2 tox inconclusive, ATXN2 expr inh inconclusive, TGFb inhibitor 11.2µM
CC1=C(c2ccc(C)cc2)S(=O)(=O)N(Cc2ccc(C(=O)NCc3cccc(C)c3)cc2)C1=O	none (no result: S2 tox, D3 antag, ATXN2 expr inh)
C=CCc1cccc(/C=N/NC(=O)C(C)Nc2ccc(C)cc2)c1O (configuration not stated)	ATXN2 expr inh 22µM, TGFb inhibitor inconclusive
Cc1ccc(-n2[nH]c(C)c(/C=N/Nc3ccc([N+](=O)[O-])cc3[N+](=O)[O-])c2=O)cc1	D3 antag -56, ATXN2 expr inh inconclusive, TGFb inhibitor inconclusive (no result: S2 tox)
CC1CCC(NC(=O)CCc2cn(Cc3ccc(F)cc3)c3ccccc23)CC1 (configuration not stated)	TGFb inhibitor inconclusive (no result: S2 tox, D3 antag, ATXN2 expr inh)
COc1ccccc1CNCC(=O)NCc1ccc(C)cc1	D3 antag -86.7
CCC(C)[C@H](N)C(=O)N[C@H]1CCC2C3CC=C4C[C@@H](O)CC[C@]4(C)C3CC[C@@]21C (some centres not stated)	HepG2 tox 15.8µM, S2 tox inconclusive, TGFb inhibitor inconclusive (no result: ATXN2 expr inh)
COc1ccc(-n2cnc3cc(N)ccc32)cc1	none
Cn1c(=O)cc(OCCCC(=O)NCc2ccccn2)c2ccccc21	none
CC(C)c1ccc(C2C3=C(CC(C)(C)CC3=O)NC3=C2C(=O)c2ccccc23)cc1 (configuration not stated)	S2 tox 14µM, ATXN2 expr inh inconclusive, TGFb inhibitor inconclusive
O=C(Nc1ccccc1)OCC1CCCN2CCCCC12 (configuration not stated)	D3 antag -53
CCc1ccc(NC(=O)Cn2c(=O)n(Cc3ccco3)c(=O)c3cccnc32)cc1	none (no result: D3 antag)
C/C(=C\c1ccccc1)CN1CCN(Cc2ccc(C)o2)C(CCO)C1 (configuration not stated)	S2 tox inconclusive, D3 antag -79.7
Cn1cc(/C=C2/SC(=O)N(CC(=O)Nc3ccc4c(c3)OCO4)C2=O)c2ccccc21	S2 tox inconclusive, D3 antag -84.1, ATXN2 expr inh inconclusive
COc1ccc(-c2cc(C3CCN(Cc4cccc(C(F)(F)F)c4)CC3)[nH]n2)cc1	HepG2 tox 13µM, ATXN2 expr inh inconclusive, TGFb inhibitor inconclusive
C[C@H](CO)N1C[C@H](C)[C@@H](CN(C)CC2CC2)Oc2c(NC(=O)C3CC3)cccc2C1=O	DRD3 agonist 33
Cn1nccc1C(=O)NCC1CCC2(CCN(Cc3ccc(-c4ccc(Cl)cc4)o3)CC2)O1 (configuration not stated)	none (no result: DRD3 agonist, HepG2 tox, D3 antag, ATXN2 expr inh, TGFb inhibitor)
